{"source": "PubChem BioAssay (NCI)", "note": "This is part of a sample that, as a whole, favours compounds with a hit. Of some 83,000 tested, about 20% had one in any assay.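 Assay: single dose, 48 h. Readout: percent growth (0 = no net growth; negative = cell death). Active: <10.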 Active and inactive are the calls of the source.", "data": [{"system": "SF-295 CNS", "assay": "NCI-60 one-dose screen, 48 h (100 = growth as untreated, 0 = no growth, -100 = all killed)", "conditions": "10 µM unless noted", "values": [{"smiles": "CC(=O)O[C@H]1CC[C@]2(C)[C@H]3CC=C4[C@@H]5CC(C)(C)CC[C@]5(C(=O)N5CCN(CCC#N)CC5)CC[C@@]4(C)[C@]3(C)CC[C@H]2C1(C)C", "growth": "65.5% (inactive)"}, {"smiles": "C[N+]1=C(/C=C/c2ccccc2Cl)C(C)(C)c2ccccc21", "growth": "103% (inactive)"}, {"smiles": "COC(=O)/C=C1/SC(=Nc2ccc(F)cc2)N(CCc2c[nH]c3ccc(O)cc23)C1=O", "growth": "61.5% (inactive)"}, {"smiles": "Cc1c2ccccc2nc2cc3c(cc12)[C@H]1CC[C@]2(C)C(=O)CC[C@H]2[C@@H]1CC3", "growth": "99.9% (inactive)"}, {"smiles": "O=C(/C=C/C12c3ccccc3C(c3ccccc31)C1C(=O)NC(=O)C12)c1ccco1", "note": "(centres undefined)", "growth": "41.9% (inactive)"}, {"smiles": "CC(C)Cc1nc(Nc2ccccc2)[nH]c(=O)c1C#N", "growth": "58.7% (inactive)"}, {"smiles": "CN(C)/C(N)=N/N=C(\\c1ccccc1)c1ccccn1", "growth": "106% (inactive)"}, {"smiles": "CS(=O)(=O)Nc1cc(-c2ccc3ncnc(Nc4ccc5c(cnn5Cc5ccccc5F)c4)c3c2)cnc1Cl", "growth": "60.9% (inactive)"}, {"smiles": "Nc1cc(-c2ccc(Cl)cc2)nn1-c1nnc(/C=C/c2ccco2)c(=O)[nH]1", "growth": "9.9% (active)"}, {"smiles": "CCCN(CCSSCCNc1nc(N(C)O)nc(N(C)O)n1)c1nc(N(C)O)nc(N(C)O)n1", "growth": "48.7% (inactive)"}, {"smiles": "Cc1nc([P+](c2ccccc2)(c2ccccc2)c2ccccc2)c(N2CCCCC2)o1", "growth": "32.7% (inactive)"}, {"smiles": "CCN(CC)CCn1c2ccc(OC)cc2c2sc3cc(O)ccc3c(=O)c21", "growth": "17.9% (inactive)"}, {"smiles": "O=C(NCCCCCCNC(=O)OCc1ccc2c(Cl)cc(Cl)c(O)c2n1)OCc1ccc2c(Cl)cc(Cl)c(O)c2n1", "growth": "32.4% (inactive)"}, {"smiles": "O=C(Nc1cccnc1Nc1ccc(Cl)cc1)c1cn(Cc2cccc(Oc3ccccc3)c2)nn1", "growth": "29.2% (inactive)"}, {"smiles": "Cc1ccc2c(c1)sc1nc(-c3c[nH]c4ccccc34)c(Nc3ccccc3)n12", "growth": "100% (inactive)"}, {"smiles": "CN1c2ccccc2S(=O)(=O)n2c(SCC(=O)Nc3nc4ccc(F)cc4s3)nnc21", "growth": "124% (inactive)"}, {"smiles": "COC12C=C/C(=C(/C(=O)OCc3csc(SC)n3)C(=O)CCCCCCCCC3(OC)C=C/C(=C(/C(=O)OCc4cnc(SC)s4)C(=O)CCCCCCCC1)O3)O2", "note": "(centres undefined)", "growth": "14.8% (inactive)"}, {"smiles": "Nc1[nH]nc2nc(-c3ccccc3)n3c4ccccc4nc3c12", "growth": "93.2% (inactive)"}, {"smiles": "CS(=O)/C(C#N)=C\\C=C\\c1cccc(Cl)c1", "note": "(centres undefined)", "growth": "32.5% (inactive)"}, {"smiles": "CN(C)CCCC1(c2ccc(F)cc2)OCc2cc(-c3csc4ccccc34)ccc21", "note": "(centres undefined)", "growth": "-52% (active)"}, {"smiles": "COCCn1cc(-c2csc(-c3c[nH]c4ccccc34)n2)c2cccnc21", "growth": "25.8% (inactive)"}, {"smiles": "O=S(=O)(NCCNc1nccc(-c2c(-c3ccc(F)c(O)c3)nc3sccn23)n1)c1ccc(Cl)cc1", "growth": "29.5% (inactive)"}, {"smiles": "Cc1cccc(NC(=O)N/C(N)=N/c2nc3ccccc3s2)c1", "growth": "49.1% (inactive)"}, {"smiles": "N#Cc1c(-c2cccc(Cl)c2)cc(-c2cccnc2)[nH]c1=O", "growth": "75.9% (inactive)"}, {"smiles": "C=CC(CC(c1ccccc1)(c1ccccc1)c1ccccc1)N(CC)CC", "note": "(centres undefined)", "growth": "78.8% (inactive)"}, {"smiles": "C/C(=C(\\c1ccc(OCCN2CCCCCC2)cc1)c1ccc(OC(=O)c2ccccc2)cc1)c1ccc(Cl)cc1", "growth": "44.4% (inactive)"}, {"smiles": "O=C(/C=C/c1ccccc1)c1ccc(-n2cc(CN3CCN(c4cc5c(cc4F)c(=O)c(C(=O)O)cn5C4CC4)CC3)nn2)cc1", "growth": "91.7% (inactive)"}, {"smiles": "CCCCCCCCCCCCCCCCCCOc1ccccc1CC(=O)NCC[N+](C)(C)C", "growth": "52.1% (inactive)"}, {"smiles": "CCN(CC)CCOc1ccc(/C(=C(\\C)Cc2ccc(OC)cc2)c2ccc(OC(=O)NCc3ccccc3)cc2)cc1", "growth": "59.4% (inactive)"}, {"smiles": "COc1cc([C@@H](CCO)C[C@H](C)c2ccc3ccccc3c2)cc(OC)c1OC", "growth": "19.6% (inactive)"}, {"smiles": "CCOC(=O)/C(=C(/C)NCC(C)C)c1cc(O)c(O)c2c(C)cc(=O)[nH]c12", "growth": "52.3% (inactive)"}, {"smiles": "COc1ccc(/C=C2\\c3cc(OC)c(OC)c(OC)c3CC[C@@H]2O)cc1F", "growth": "17% (inactive)"}, {"smiles": "O=c1oc2c(cc1-c1ccccc1)c[n+]([O-])c1ccccc21", "growth": "101% (inactive)"}, {"smiles": "CN1C(=O)/C(=C/c2ccc(C(=O)Nc3ncc(Cc4cccc(C(F)(F)F)c4)s3)cc2)SC1=S", "growth": "26.4% (inactive)"}]}, {"system": "SF-539 CNS", "assay": "NCI-60 one-dose screen, 48 h (100 = growth as untreated, 0 = no growth, -100 = all killed)", "conditions": "10 µM unless noted", "values": [{"smiles": "O=C(Nc1ncc(Cc2ccccc2)s1)c1sc2ccccc2c1Cl", "growth": "-1.43% (active)"}, {"smiles": "Cc1ccccc1N1CCN(C(=S)c2ccccc2)CC1", "growth": "94.7% (inactive)"}, {"smiles": "CC(C)(C)c1ccc(S(=O)(=O)Oc2ccc(-c3sc4cc(OS(=O)(=O)c5ccc(C(C)(C)C)cc5)ccc4c3C(=O)c3ccc(OCCN4CCCCC4)cc3)cc2)cc1", "growth": "96.8% (inactive)"}, {"smiles": "CCn1cc(C(=O)N/N=C/c2ccccc2)c(=O)c2cc(F)c(N3CCNC(C)C3)c(F)c21", "note": "(centres undefined)", "growth": "-86.9% (active)"}, {"smiles": "COC1/C=C/OC2(C)Oc3c(C)c(O)c4c(O)c(c(/C=N/N(c5ccccc5)c5ccccc5)c(O)c4c3C2=O)NC(=O)C(C)=C/C=C/C(C)C(O)C(C)C(O)C(C)C(OC(C)=O)C1C", "note": "(centres undefined)", "growth": "89.8% (inactive)"}, {"smiles": "CS(=O)(=O)c1ccc(-c2nc3ccccc3n2CC(=O)N/N=C/c2ccccc2)cc1", "growth": "97.5% (inactive)"}, {"smiles": "CC(=O)O[C@H]1CC[C@]2(C)[C@H]3CC=C4[C@@H]5CC(C)(C)CC[C@]5(C(=O)N5CCN(CCC#N)CC5)CC[C@@]4(C)[C@]3(C)CC[C@H]2C1(C)C", "growth": "16.7% (inactive)"}, {"smiles": "C[N+]1=C(/C=C/c2ccccc2Cl)C(C)(C)c2ccccc21", "growth": "101% (inactive)"}, {"smiles": "COC(=O)/C=C1/SC(=Nc2ccc(F)cc2)N(CCc2c[nH]c3ccc(O)cc23)C1=O", "growth": "45.3% (inactive)"}, {"smiles": "Cc1c2ccccc2nc2cc3c(cc12)[C@H]1CC[C@]2(C)C(=O)CC[C@H]2[C@@H]1CC3", "growth": "96.5% (inactive)"}, {"smiles": "O=C(/C=C/C12c3ccccc3C(c3ccccc31)C1C(=O)NC(=O)C12)c1ccco1", "note": "(centres undefined)", "growth": "30.8% (inactive)"}, {"smiles": "CC(C)Cc1nc(Nc2ccccc2)[nH]c(=O)c1C#N", "growth": "50.7% (inactive)"}, {"smiles": "CN(C)/C(N)=N/N=C(\\c1ccccc1)c1ccccn1", "growth": "103% (inactive)"}, {"smiles": "CS(=O)(=O)Nc1cc(-c2ccc3ncnc(Nc4ccc5c(cnn5Cc5ccccc5F)c4)c3c2)cnc1Cl", "growth": "34.5% (inactive)"}, {"smiles": "Nc1cc(-c2ccc(Cl)cc2)nn1-c1nnc(/C=C/c2ccco2)c(=O)[nH]1", "growth": "55.4% (inactive)"}, {"smiles": "CCCN(CCSSCCNc1nc(N(C)O)nc(N(C)O)n1)c1nc(N(C)O)nc(N(C)O)n1", "growth": "62.8% (inactive)"}, {"smiles": "Cc1nc([P+](c2ccccc2)(c2ccccc2)c2ccccc2)c(N2CCCCC2)o1", "growth": "46.6% (inactive)"}, {"smiles": "CCN(CC)CCn1c2ccc(OC)cc2c2sc3cc(O)ccc3c(=O)c21", "growth": "25.3% (inactive)"}, {"smiles": "O=C(NCCCCCCNC(=O)OCc1ccc2c(Cl)cc(Cl)c(O)c2n1)OCc1ccc2c(Cl)cc(Cl)c(O)c2n1", "growth": "-97.1% (active)"}, {"smiles": "O=C(Nc1cccnc1Nc1ccc(Cl)cc1)c1cn(Cc2cccc(Oc3ccccc3)c2)nn1", "growth": "33.6% (inactive)"}, {"smiles": "Cc1ccc2c(c1)sc1nc(-c3c[nH]c4ccccc34)c(Nc3ccccc3)n12", "growth": "97.2% (inactive)"}, {"smiles": "CN1c2ccccc2S(=O)(=O)n2c(SCC(=O)Nc3nc4ccc(F)cc4s3)nnc21", "growth": "108% (inactive)"}, {"smiles": "COC12C=C/C(=C(/C(=O)OCc3csc(SC)n3)C(=O)CCCCCCCCC3(OC)C=C/C(=C(/C(=O)OCc4cnc(SC)s4)C(=O)CCCCCCCC1)O3)O2", "note": "(centres undefined)", "growth": "27.4% (inactive)"}, {"smiles": "Nc1[nH]nc2nc(-c3ccccc3)n3c4ccccc4nc3c12", "growth": "103% (inactive)"}, {"smiles": "CS(=O)/C(C#N)=C\\C=C\\c1cccc(Cl)c1", "note": "(centres undefined)", "growth": "17.7% (inactive)"}, {"smiles": "CN(C)CCCC1(c2ccc(F)cc2)OCc2cc(-c3csc4ccccc34)ccc21", "note": "(centres undefined)", "growth": "-81.7% (active)"}, {"smiles": "COCCn1cc(-c2csc(-c3c[nH]c4ccccc34)n2)c2cccnc21", "growth": "43.5% (inactive)"}, {"smiles": "O=S(=O)(NCCNc1nccc(-c2c(-c3ccc(F)c(O)c3)nc3sccn23)n1)c1ccc(Cl)cc1", "growth": "43% (inactive)"}, {"smiles": "Cc1cccc(NC(=O)N/C(N)=N/c2nc3ccccc3s2)c1", "growth": "-3.23% (active)"}, {"smiles": "N#Cc1c(-c2cccc(Cl)c2)cc(-c2cccnc2)[nH]c1=O", "growth": "71.6% (inactive)"}, {"smiles": "C=CC(CC(c1ccccc1)(c1ccccc1)c1ccccc1)N(CC)CC", "note": "(centres undefined)", "growth": "69.1% (inactive)"}, {"smiles": "C/C(=C(\\c1ccc(OCCN2CCCCCC2)cc1)c1ccc(OC(=O)c2ccccc2)cc1)c1ccc(Cl)cc1", "growth": "58.5% (inactive)"}, {"smiles": "O=C(/C=C/c1ccccc1)c1ccc(-n2cc(CN3CCN(c4cc5c(cc4F)c(=O)c(C(=O)O)cn5C4CC4)CC3)nn2)cc1", "growth": "69% (inactive)"}, {"smiles": "CCCCCCCCCCCCCCCCCCOc1ccccc1CC(=O)NCC[N+](C)(C)C", "growth": "46.4% (inactive)"}, {"smiles": "CCN(CC)CCOc1ccc(/C(=C(\\C)Cc2ccc(OC)cc2)c2ccc(OC(=O)NCc3ccccc3)cc2)cc1", "growth": "65.6% (inactive)"}, {"smiles": "COc1cc([C@@H](CCO)C[C@H](C)c2ccc3ccccc3c2)cc(OC)c1OC", "growth": "9.87% (active)"}, {"smiles": "CCOC(=O)/C(=C(/C)NCC(C)C)c1cc(O)c(O)c2c(C)cc(=O)[nH]c12", "growth": "35.7% (inactive)"}, {"smiles": "COc1ccc(/C=C2\\c3cc(OC)c(OC)c(OC)c3CC[C@@H]2O)cc1F", "growth": "1.44% (active)"}, {"smiles": "O=c1oc2c(cc1-c1ccccc1)c[n+]([O-])c1ccccc21", "growth": "101% (inactive)"}, {"smiles": "CN1C(=O)/C(=C/c2ccc(C(=O)Nc3ncc(Cc4cccc(C(F)(F)F)c4)s3)cc2)SC1=S", "growth": "56.3% (inactive)"}]}]}
